Compound activity deposited in PubChem by National Center for Advancing Translational Sciences (NCATS).
SNCA expr inh: SNCA gene expression inhibition; HEK-293 SNCA-luciferase knock-in, luminescence, 24 h; Potency, µM (series often up to 57.2 µM), for inactives: top-dose activity change, negative = inhibition, usual class: inhibitors; 0.17% of 140,000 active;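 further: plate controls were DMSO cells for no effect and cell-free wells for full effect; nearly all actives have a fitted effect of over 45% in size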
GPT2 inh: blocks human glutamate pyruvate transaminase 2; Q8TD30; 0.25% of 100,000 active; Potency, µM (top dose mostly 57.7 µM), for the others: top-dose activity change, negative = inhibition, actives largely listed as inhibitors; Recombinant GPT2, coupled pyruvate oxidase/HRP Amplex Red fluorescence; further: nearly all actives have a fitted effect of over 60% in size
Target sequence (Q8TD30 whole entry, looked up): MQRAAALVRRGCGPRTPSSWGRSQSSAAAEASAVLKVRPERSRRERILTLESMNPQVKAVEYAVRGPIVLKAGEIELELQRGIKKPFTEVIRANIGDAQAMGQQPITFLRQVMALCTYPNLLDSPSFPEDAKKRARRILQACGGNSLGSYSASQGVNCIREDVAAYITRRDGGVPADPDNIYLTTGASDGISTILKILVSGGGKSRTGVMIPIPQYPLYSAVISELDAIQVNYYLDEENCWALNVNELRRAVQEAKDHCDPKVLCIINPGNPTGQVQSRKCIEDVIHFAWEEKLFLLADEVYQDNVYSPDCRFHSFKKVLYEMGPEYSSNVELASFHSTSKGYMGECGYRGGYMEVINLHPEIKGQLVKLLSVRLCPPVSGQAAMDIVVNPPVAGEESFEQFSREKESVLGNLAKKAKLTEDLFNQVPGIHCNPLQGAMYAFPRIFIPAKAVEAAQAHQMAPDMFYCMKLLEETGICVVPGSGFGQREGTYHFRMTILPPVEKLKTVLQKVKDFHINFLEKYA
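Fluorescence of coupled pyruvate oxidase/HRP/Amplex Red system (50uM Amplex, 30 min, dark) reports pyruvate formed by GPT2. Enzyme reaction: 10ng/uL GPT2, 2mM L-alanine, 250uM a-KG, 30 min room temperature, pH 7.5; 50uM AOA control.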
SNCA viab count: reduces viability of HEK-293 SNCA reporter cells; HEK-293-SNCA-luc viability, GF-AFC fluorescence, 24 h; Potency, µM (top dose mostly 57.1 µM), without a hit: top-dose activity change, negative = cytotoxicity, usual class: cytotoxic; 0.12% of 150,000 active; AID 1671193;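 further: 0% = DMSO-treated cells and -100% = medium-only wells without cells; nearly all actives have a fitted effect of over 30% in size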
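Cytotoxicity counterscreen: after 24 h compound treatment of genome-edited SNCA-luciferase HEK-293 cells, live-cell protease substrate GF-AFC read by fluorescence after 30 min; activity scaled between DMSO (0%) and medium-only (-100%), curves Hill-fitted.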
* hit, by the source's call; i = inactive; ? = inconclusive; nt = not tested or not shown; [ ] = dose if it differs, or a comment. Sampled rows, rich in hits. Any-hit rate of the full collection: about 0.36%. The call rests on the fitted dose curve; in most records, active means well fitted curve in the direction sought with a large enough effect; inconclusive means small, poorly fitted or top-dose-only effect, or another doubt; inactive means no such curve, though single readings can be large; an effect the other way counts as inactive or inconclusive. Unless noted, on the % scale 0 is the no-effect control and ±100 the full control effect; potency means the concentration at half of the fitted maximal effect.

SMILES	SNCA expr inh	GPT2 inh	SNCA viab count
Cc1nn2c(c1-c1ccccc1-c1ccccc1)N(Cc1ccc(O)cc1)CCC2	?	-7%[88.5 µM]	?
CN(Cc1ccccc1)c1ccc2cc(S(=O)(=O)N3CCCCC3)ccc2n1	25µM*	nt	3%
COc1ccc(-c2noc([C@@H]3C[C@@H](O)CN3Cc3cc4ccccc4o3)n2)cc1	38%[87.6 µM]	-3%[88.5 µM]	-10%[87.6 µM]
COc1ccccc1CNC(=O)C1CCN(Cc2ccccc2-c2cccnc2)CC1	-18%	0%	?
Cc1nc(CN2CC3(CCN(C)C3)c3cc(C(=O)NCCc4ccccc4)ccc32)cs1 (stereo not given)	23%	3%	-2%
CN(C)C(=O)C(C)(C)Oc1nn(Cc2cccc(Cl)c2)c2ccccc12	?	-13%[88.5 µM]	-17%[87.6 µM]
O=c1c(-c2ccc(O)cc2)coc2cc(OC3O[C@H](CO)[C@H](O)[C@H](O)[C@H]3O)cc(O)c12 (stereo not given in full)	5.4µM*	?	-8%
Cc1cccc(N(C)c2ccc3cc(S(=O)(=O)N4CCCC4)ccc3n2)c1	-7%	nt	6%
O=C(NC1CCN(c2ccnc3ccnn23)CC1)c1ccncc1	4%[87.6 µM]	i	-2%[87.6 µM]
CC(=O)Oc1c(-c2ccc(NC(=O)c3ccco3)cc2)c(-c2cccc(F)c2)nn1-c1ccc(C)cc1	6%	28µM*	0%
C=CC(=O)Nc1cccc(Oc2nc(Nc3ccc(N4CCN(C)CC4)cc3OC)ncc2Cl)c1	-4%	?	?
COc1ccc(N2CC3CCC(C2)N3Cc2cccc(-c3cccnc3)c2)cc1	?	6.3µM*	-2%
Cc1nn(-c2ccc(C(F)(F)F)cc2)c(C)c1[C@@H]1C=C[C@@H](NC(=O)c2cccs2)C1	16%[87.6 µM]	-7%[88.5 µM]	?
Cc1cnc(C(=O)N2CCOc3ccc(CN4CCCCCC4)cc3C2)cn1	26%	i	-3%
COc1ccc(NC(=O)N2CCc3c(C(=O)NCc4ccncc4)cccc32)cc1	?	i	7%
O=C(NC1CCCCCC1)c1ccc2nc(-c3cccnc3Cl)oc2c1	22%[87.6 µM]	?	0%[87.6 µM]
CC(=O)N1CCC(Cc2ccc(C(=O)NCc3cc(F)cc(F)c3)cc2)CC1	-4%	4%	15%
O=C1Nc2ccccc2CN(Cc2ccc(C(F)(F)F)cc2)C12CCNCC2	1%	5%	-30%
CCNC(=O)c1cccc2c1CCN2C(=O)Nc1ccc(C)cc1	?	1%	7%
O=C1c2cc(N3CCOCC3)nc(-c3ccc(F)cc3)c2CN1CC1CC1	18%[87.6 µM]	1%[88.5 µM]	-8%[87.6 µM]
COC1CN(c2cccc(F)c2)C12CCN(C(=O)C1(c3ccccc3)CC1)CC2 (stereo not given)	-17%	-16%	-12%
CC(C)(C)Cn1c(N)nc2ccc(-c3[nH]c(C(C)(C)C)nc3-c3ccc(F)cc3)nc21	27µM*	4%	?
COc1cc(N2CCC(O)CC2)ccc1Nc1nc(Nc2ccccc2S(=O)(=O)C(C)C)c2[nH]cnc2n1	nt	18µM*	-23%
Nc1ccc(C(=O)O)c(O)c1	0%[25.6 µM]	-5%	-10%[23.9 µM]
CN1CCN(C2=Nc3ccccc3Sc3ccc(Cl)cc32)CC1	-24%[25.6 µM]	?	12%[23.9 µM]
SMILES	SNCA expr inh	GPT2 inh	SNCA viab count
CCCS(=O)(=O)N1CCC2(CC1)C(=O)N(c1cccc(F)c1)C2c1ccccc1 (stereo not given)	-17%	-1%	-20%
Cc1ccc(-n2nc3c(=O)n(CCCC(=O)NC(C)c4ccccc4)nc(C)c3c2C)cc1 (stereo not given)	28µM*	nt	2%
Cc1ccc(-n2ncc3c(N4CCCCC4)ncnc32)cc1Cl	7.1µM*	nt	7%
O=C(NCCCc1ccccc1)c1n[nH]c2c1CN(C(=O)c1cccc(Cl)c1)CC2	17%	1%	-15%
Cc1ccc(NC(=O)CCc2nc3cccnc3n2-c2ccccc2)cc1Cl	5%	nt	-11%
CCn1cc(S(=O)(=O)N2CCC(F)(c3nc(-c4ccncc4)no3)CC2)cn1	-4%	-4%	-1%
Clc1ccccc1C1(c2ccnc(NC3CCC3)n2)CCNCC1	-24%	-34%	?
COC(=O)COc1ccc(-c2nnc(Nc3ccc(O)cc3)c3ccccc23)cc1	28µM*	nt	?
CN(C)c1cccc(C(=O)N2CCCN(c3cc(-c4ccc(F)cc4)[nH]n3)CC2)c1	155%	2%	-3%
O=C(c1nnc(CNc2ccc(F)cc2)n1-c1ccccc1)N1CCC[C@@H]1C(c1ccccc1)c1ccccc1	?	-13%	-20%
Cc1ccc(-c2cc(N3CCCN(C(=O)c4cccc(N(C)C)c4)CC3)n[nH]2)cc1C	-27%	?	18µM*
Cc1ccc(-c2c(C(=O)CCl)n(CCCO)c3ncnc(N)c23)cc1	nt	?	24µM*
